Experimental data reported in PubChem BioAssay (NCI).
About 79,000 compounds went through this panel and 15% of them were active in at least one assay; those are over-represented in the sample as a whole. Calls of active or inactive are those of the source. Rule as the data show it: active = growth inhibition above about 70%; inactive = the rest.

Assays:
[1] = NCI Yeast Anticancer Drug Screen. Data for the rad50 strain (AID 155);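 also: 0% = growth of vehicle-only cultures of the same strain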; settings: S. cerevisiae rad50 strain growth inhibition, active compounds read high
Outline: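 A DNA repair-deficient yeast mutant serves as the test organism; compound-induced growth inhibition is calculated against vehicle-treated cells.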

[2] = NCI Yeast Anticancer Drug Screen. Data for the mec2-1 strain (AID 157); settings: S. cerevisiae mec2-1 strain, active compounds read high
Outline: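 Vehicle-treated cultures served as reference for growth inhibition of compound-exposed mec2-1 yeast.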

[3] = NCI Yeast Anticancer Drug Screen. Data for the sgs1 mgt1 strain (AID 161);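 also: 0% = growth of cultures given vehicle only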; settings: S. cerevisiae sgs1 mgt1 strain, active compounds read high
Outline: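 Test agents were incubated with a DNA-repair-mutant yeast strain. Growth was then read and compared against vehicle-treated controls.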

[4] = NCI Yeast Anticancer Drug Screen. Data for the cln2 rad14 strain (AID 165);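 also: 0% = growth equal to vehicle treated cultures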; settings: S. cerevisiae cln2 rad14 strain, active compounds read high
Outline: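 Each compound was tested on cln2 rad14 yeast. Inhibition of growth was calculated against vehicle-exposed controls.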

[5] = NCI Yeast Anticancer Drug Screen. Data for the bub3 strain (AID 167); settings: S. cerevisiae bub3 mutant strain, active compounds read high
Outline: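 Inhibition values come from growth of compound-treated mutant yeast normalised to vehicle-treated controls.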

[6] = NCI Yeast Anticancer Drug Screen. Data for the mlh1 rad18 strain (AID 175); settings: S. cerevisiae mlh1 rad18 strain growth inhibition, active compounds read high
Outline: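 Vehicle-treated cultures served as the reference for growth inhibition in a yeast strain carrying DNA damage repair alterations exposed to each compound.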

[7] = at 5.0 µM (retest, dose inferred, filed as 0.5)
[8] = at 50.0 µM (retest, dose inferred, filed as 5.0)

Measured: growth inhibition

CC(C)(C)c1ccc(-c2nc3ccccc3c(=O)o2)cc1
inactive: [1]; [7] -3% | [1]; [8] 20% | [1]; at 50.0 µM 55.7% | [2]; [7] -1% | [2]; [8] 41% | [2]; at 50.0 µM 53.1% | [3]; [7] 14% | [4]; [7] -2% | [4]; [8] 40% | [4]; at 50.0 µM 61% | [5]; [7] -1% | [6]; [7] -3% | [6]; [8] 55%
active: [3]; [8] 74% | [3]; at 50.0 µM 87.2% | [5]; [8] 86% | [5]; at 50.0 µM 89.8% | [6]; at 50.0 µM 85%

COC(=O)[C@]1(C)CCC[C@]2(C)c3ccc(C(C)C)cc3C(=O)C[C@@H]12
active: [1]; [8] 87% | [1]; at 50.0 µM 95.9% | [2]; [8] 90% | [2]; at 50.0 µM 99% | [3]; [8] 93% | [3]; at 50.0 µM 96.2% | [4]; [8] 82% | [4]; at 50.0 µM 89.5% | [5]; [8] 88% | [5]; at 50.0 µM 97.7% | [6]; [8] 73% | [6]; at 50.0 µM 94.5%
inactive: [1]; [7] 5% | [2]; [7] 4% | [3]; [7] 1% | [4]; [7] 4% | [5]; [7] 6% | [6]; [7] -9%

CCOC(=O)Cc1cc(=O)oc2c(CN3CCN(c4ccc(C)cc4)CC3)c(O)ccc12
inactive: [1]; [7] 3% | [1]; [8] 55% | [1]; at 50.0 µM 60.8% | [2]; [7] 3% | [2]; at 50.0 µM 51.7% | [3]; [7] -1% | [3]; at 50.0 µM 38.2% | [4]; [7] 8% | [4]; at 50.0 µM 1.2% | [5]; [7] 7% | [5]; at 50.0 µM 26.8% | [6]; [7] 3%
active: [2]; [8] 77% | [3]; [8] 87% | [4]; [8] 74% | [5]; [8] 86% | [6]; [8] 81% | [6]; at 50.0 µM 78.8%

O=C1c2ccccc2C(=O)c2sc(Nc3ccc(Cl)c(Cl)c3)nc21
active: [1]; [7] 89% | [1]; [8] 98% | [1]; at 50.0 µM 90% | [2]; [7] 86% | [2]; [8] 98% | [2]; at 50.0 µM 92.8% | [3]; [7] 99% | [3]; [8] 98% | [3]; at 50.0 µM 93.2% | [4]; [8] 98% | [4]; at 50.0 µM 88% | [5]; [7] 99% | [5]; [8] 97% | [5]; at 50.0 µM 91.2% | [6]; [7] 91% | [6]; [8] 97% | [6]; at 50.0 µM 91.3%
inactive: [4]; [7] 68%

O=[N+]([O-])c1ccc2nc(-c3ccccn3)[nH]c2c1
active: [1]; at 50.0 µM 86.3% | [2]; at 50.0 µM 87% | [3]; at 50.0 µM 73.6% | [4]; at 50.0 µM 77.3% | [5]; at 50.0 µM 88.6% | [6]; at 50.0 µM 88.5%
inactive: [1]; [7] -2% | [1]; [8] 27% | [2]; [7] 1% | [2]; [8] 5% | [3]; [7] -13% | [3]; [8] 17% | [4]; [7] -12% | [4]; [8] -3% | [5]; [7] -25% | [5]; [8] 16% | [6]; [7] -38% | [6]; [8] 42%

CC1OC(Oc2c(-c3ccc(O)c(O)c3O)oc3cc(O)ccc3c2=O)C(O)C(O)C1O (centres undefined)
inactive: [1]; [7] -4% | [1]; [8] -2% | [1]; at 50.0 µM 14.4% | [2]; [7] -10% | [2]; [8] -5% | [2]; at 50.0 µM 9.6% | [3]; [7] -5% | [3]; [8] 8% | [3]; at 50.0 µM 17.6% | [4]; [7] 3% | [4]; [8] -6% | [4]; at 50.0 µM 2.9% | [5]; [7] -3% | [5]; [8] -3% | [5]; at 50.0 µM -12.7% | [6]; [7] -5% | [6]; [8] -8% | [6]; at 50.0 µM 27.8%

NNc1ccccc1[N+](=O)[O-]
inactive: [1]; [7] 8% | [2]; [7] 8% | [3]; [7] -2% | [3]; [8] 62% | [4]; [7] 24% | [5]; [7] 6% | [6]; [7] -11%
active: [1]; [8] 80% | [1]; at 50.0 µM 89% | [2]; [8] 84% | [2]; at 50.0 µM 89.2% | [3]; at 50.0 µM 84.6% | [4]; [8] 82% | [4]; at 50.0 µM 77.2% | [5]; [8] 98% | [5]; at 50.0 µM 88.5% | [6]; [8] 96% | [6]; at 50.0 µM 83.3%

O=C1C2Nc3ccccc3SC2C(=O)N1c1ccccc1C(F)(F)F (centres undefined)
inactive: [1]; [7] 3% | [1]; [8] 35% | [2]; [7] 3% | [2]; [8] 11% | [2]; at 50.0 µM 12.5% | [3]; [7] 16% | [3]; [8] 24% | [3]; at 50.0 µM 47.4% | [4]; [7] 2% | [4]; [8] 11% | [4]; at 50.0 µM 46.5% | [5]; [7] -1% | [5]; [8] 29% | [5]; at 50.0 µM 13.7% | [6]; [7] 7% | [6]; [8] 44%
active: [1]; at 50.0 µM 73.8% | [6]; at 50.0 µM 73.2%
